Pf Dd2 inh: qHTS Primary assay for Inhibitors of Plasmodium falciparum Dd2 growth in vitro; P. falciparum Dd2 growth, SYBR Green, 72 h; Potency, µM (series often up to 28.9 µM), without a hit: at the top dose activity, negative = inhibition, actives largely listed as inhibitors; 4.3% of 120,000 active; AID 1347417, 2020; active means well fitted inhibition curve with a large enough effect;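 further: plate controls were DMSO vehicle for no effect and reference drug for full effect; nearly all actives have a fitted effect of over 65% in size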
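Infected erythrocytes (Dd2, 0.3% parasitemia, 2.5% hematocrit final) are added to compound in RPMI-1640/Albumax II medium, grown 72 h at 37C in low oxygen, then lysed with saponin/Triton-X containing SYBR Green and read by fluorescence.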
Starred values were filed as active, the others as inactive; i = inactive; ! = not confirmed by another sample; [ ] = dose if it differs, or a comment. The full list was thinned out, with hits kept by preference. Potency means the concentration at half of the fitted maximal effect.

SMILES	Pf Dd2 inh
O=C(N[C@H]1CCOC[C@H]1C1CCOCC1)c1ccc2c(c1)ncn2CCO	-20.7%
CNC(=O)CN(C)Cc1cc(Cl)ccc1OCC(O)CN1CCCCCC1 (stereo unspecified)	2.82µM*
COCC1CN(C2CCC2)CC12CCN(C(=O)c1cccc(C)c1)CC2 (stereo unspecified)	8.91µM*
COc1ccc(-c2nc(CN3CCN(CCO)CC3)c(C)o2)c2ccccc12	11.2µM*
COCCCNC(=O)C1CC(=O)N(c2n[nH]c3ccccc23)C1 (stereo unspecified)	11.7%
COc1cccc(CNC(=O)N2CC(c3noc(-c4ccncc4)n3)C2)c1	8.91µM*
Cc1nc(CN2CCOc3c(O)cc(-c4nc5ccccc5s4)cc3C2)no1	-24.9%
CNC(=O)CN(C)C(=O)[C@H]1CN(Cc2ccccc2)C[C@H]1C(=O)O	-16.4%
N#Cc1ccc(S(=O)(=O)N2CCC(Cc3nc(-c4cccnc4)n[nH]3)C2)cc1 (stereo unspecified)	i
CCOC(=O)c1c(C)[nH]c(C)c1S(=O)(=O)N(C)CC(=O)Nc1cc(Cl)ccc1OC	10µM*
CC(=O)Nc1ccc(CNC2(Cc3cc(-c4ccccn4)on3)COC2)cc1	-17.5%[44.1 µM]
COc1ccc(Cl)cc1NC(=O)CCC1CCCN(C(=O)CCc2scnc2C)C1 (stereo unspecified)	-23.3%
Cc1ccc(F)c(C(=O)N[C@H](Cc2ccccc2)C2CC(O)C2)c1Cl (stereo partly specified)	-8.2%
COc1ccc2c(CNCCc3ccco3)c(C(=O)O)n(Cc3ccc(C)cc3)c2c1	i
Cc1nc(CC(=O)N2CCn3nc(CCC(=O)N4CCC(O)CC4)cc3C2)n[nH]1	2.2%
COc1cc2c(cc1OCc1ccncc1)NC(=O)C21CCN(C(=O)C2CCC2)CC1	i
Cc1onc(-c2cnn(C)c2NCc2ccccc2)c1C(=O)N1CCC(c2ccccc2)CC1	i
Cc1c(Cl)cccc1-n1ncc(C(=O)N2CCOCC2)c1C1CCN(C(=O)OC(C)(C)C)CC1	-5.5%
C[C@@H](NC(=O)C[C@@H]1c2nc(NC(=O)CC(C)(C)C)sc2C[C@@H]2[C@](C)(CO)[C@H](O)CC[C@]21C)c1ccccc1	11.2µM*
Cc1ccccc1C(=O)N1CCC2(CC1)CCN(CCc1ccccc1)c1ccccc1O2	i
COc1cccc(NC(=O)c2cnn(-c3ccccc3)c2-n2cccc2)c1	-26.6%
Fc1ccc(CCNc2nccc(-c3cccnc3)n2)cc1	-27.2%
COc1cccc(C(=O)NCC2CCCN(Cc3ccccn3)C2)c1OC (stereo unspecified)	-21.5%
Cc1ccc(NC(=O)c2ccc3c(c2)N(C)C2CCCN2C3=O)cc1C (stereo unspecified)	-10.0%
O=C(N[C@@H]1CN(C(=O)NC2CCCCC2)CCC[C@H]1O)c1ccc(OCCN2CCOCC2)cc1	-24.9%
SMILES	Pf Dd2 inh
c1cc2nc(C3CCNCC3)[nH]c2cn1	-0.6%[44.1 µM]
c1cncc(-c2ccnc(NCCc3csc(-c4ccncc4)n3)n2)c1	-6.7%
O=C(COc1ccccc1)N[C@H]1CO[C@H]2[C@@H]1OC[C@@H]2n1nnnc1Oc1ccc(-n2ccnc2)cc1	-10.8%
COc1cc(OC)cc(-c2cc3nc(C)c(CCC(=O)NCc4ccccc4)c(C)n3n2)c1	-11.7%
Cc1ccc(NC(=O)c2c(C)oc3ncnc(N4CCCCC4)c23)c(C)c1	16.7%
COc1cccc(N2CC(NC(=O)C3CCCC3)CC2=O)c1 (stereo unspecified)	44.1%
Cc1noc(C)c1C(=O)N1Cc2ccccc2CC2(CCCCN2C)C1 (stereo unspecified)	-24.5%
COc1ccc(C(=O)N2CCCCCCN(C)C(=O)[C@@H]3CCC[C@@H]32)cc1	-2.1%
O=C1COc2ccc(OCc3ccccc3)nc2CN1Cc1ccccc1F	-24.4%[44.1 µM]
CCOc1ccccc1C(=O)N1CCC2(CC1)NC(=O)N(c1cccc(Cl)c1)N2	i
COc1cc2nc(Nc3ccc(F)cc3)nc(N)c2cc1OC	2.51µM*
COc1ccc(CNc2cc3c(cn2)CN(C)CCN3C)cc1OC	i
CCCOCCN1CCN(c2nc(CCN)nc3ccccc23)CC1	-11.4%
N#Cc1cccc(C(=O)NCC(=O)N2CCCCCCNC(=O)CC2c2ccccc2)c1 (stereo unspecified)	-23.1%
O=C(CCc1cc2n(n1)CCCNC2)N1CCCC1c1nc2ccccc2[nH]1 (stereo unspecified)	-18.4%
O=C(N1CCN(c2ccccn2)CC1)C1(c2ccc(Cl)cc2)CCOCC1	-0.1%
COCCN1CCNc2nc(COc3ccc(Oc4ccccc4)cc3)n(Cc3ccccc3)c2C1=O	-9.3%
COc1ccc(CNC(=O)N2CCC(c3noc(-c4ccccc4)n3)C2)cc1 (stereo unspecified)	7.2%[5.79 µM]
CCc1cccc2c(C(CC(=O)N3CCCC3)c3cccc([N+](=O)[O-])c3)c[nH]c12 (stereo unspecified)	7.94µM*
COC(=O)c1ccc(NC(=O)N2CCCC(CN3CCOCC3)CC2)cc1 (stereo unspecified)	i
CN1CC2(CCN(C(=O)Cc3c[nH]c4ccccc34)CC2)CC1C(=O)N1CCOCC1 (stereo unspecified)	20.8%
OCC1(CN2CCCC2)CCN(Cc2cccc(O)c2)CC1	-6.0%

Bioassay records: PubChem, National Center for Advancing Translational Sciences (NCATS)
